According to PubChem BioAssay (NCATS):
Records with an inconclusive call do not appear. Where a call stands in place of a potency, no number is given. Active and inactive are the calls of the source. The call rests on the fitted dose curve; in most records, active means well fitted cell-killing curve with a large enough effect; inconclusive means small, poorly fitted or top-dose-only effect, or effect the other way; inactive means flat fitted curve, though single readings scatter.

Tests used:
Assay in all cases: Primary qHTS to identify gynecologic anti-cancer compounds using libraries of approved drugs and bioactive compounds (AID 1345084); further: nearly all actives have a fitted effect of over 55% in size
Conditions in all cases: Gynecologic cancer cell panel viability, ATPlite luminescence, 48 h; series mostly up to 57.5 µM
JEG-3 = test system: JEG-3
Summary of the method: (§1)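 Cell viability after 48 h drug treatment, ATPlite luminescence readout; five doses.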

OV90 = test system: OV90
Summary of the method: as §1

PA-1 = test system: PA-1
Summary of the method: as §1

SKOV3 = test system: SKOV3
Summary of the method: as §1

Tov-21-G = test system: Tov-21-G
Summary of the method: as §1

Tov112D = test system: Tov112D
Summary of the method: as §1
Potency means the concentration at half of the fitted maximal effect.

| Structure (SMILES) | Potency (JEG-3) | Potency (OV90) | Potency (PA-1) | Potency (SKOV3) | Potency (Tov-21-G) | Potency (Tov112D) |
| --- | --- | --- | --- | --- | --- | --- |
| COc1cc(Nc2nc3ccccc3nc2NS(=O)(=O)c2ccc(NC(=O)c3ccc(C)c(OC)c3)cc2)cc(OC)c1 | inactive | inactive | inactive | inactive | inactive | inactive |
| CCN1C[C@H](C)n2c(c(O)c3c(=O)n(Cc4ccc(F)c(Cl)c4)nc(C(=O)NC)c32)C1=O | inactive | inactive | inactive | inactive | inactive | inactive |
| O=S(=O)(O)c1ccc2cc(N=Nc3cc(S(=O)(=O)O)c4cccnc4c3O)ccc2c1 | inactive | inactive | inactive | inactive | inactive | inactive |
| O=C1C(c2c(O)[nH]c3ccccc23)=Nc2ccccc21 | inactive | inactive | inactive | inactive | inactive | inactive |
| Cc1nc2c([nH]1)CCN(C(=O)c1ccc(NC(=O)c3ccccc3-c3ccccc3)cc1)c1ccccc1-2 | inactive | inactive | inactive | inactive | inactive | inactive |
| N#Cc1ccc(Oc2ccc3c(c2)COB3O)cc1 | inactive | inactive | inactive | inactive | inactive | inactive |
| Cn1cnc(-c2cc3nccc(Oc4ccc(NC(=S)NC(=O)Cc5ccccc5)cc4F)c3s2)c1 | inactive | inactive |  |  |  |  |
| NC(=O)c1ccc(N(C(N)=O)c2c(F)cccc2F)nc1-c1ccc(F)cc1F | inactive | inactive | inactive | inactive | inactive | inactive |
| CC1CCN(c2cc(N3CCN(C)CC3)ccc2NC(=O)c2cc(C#N)c[nH]2)CC1 | inactive | inactive | inactive | inactive | inactive | inactive |
| Cc1cc(C(C)Nc2ccccc2)c2nc(N3CCOCC3)cc(=O)n2c1 (stereo unspecified) | inactive | inactive | inactive | inactive | inactive | inactive |
| OC[C@H]1O[C@@H](OCCc2ccc(O)cc2)[C@H](O)[C@@H](O)[C@H]1O | inactive | inactive | inactive | inactive | inactive | inactive |
| O=C(CC12CC3CC(CC(C3)C1)C2)Nc1cccc2nc(NCCNCCO)ccc12 | inactive | inactive | inactive | inactive | inactive | inactive |
| Cc1cc2c(cc1C1(c3ccc(C(=O)O)cn3)CC1)C(C)(C)CCC2(C)C | inactive | inactive |  |  |  |  |
| CNC(=O)c1ccc2c(C(=Nc3cccc(CN(C)C)c3)c3ccccc3)c(O)[nH]c2c1 | inactive | inactive | inactive | inactive | inactive | inactive |
| CN(C)CCOc1cc(-c2cn[nH]c2)ccc1NC(=O)C1COc2ccccc2O1 (stereo unspecified) | inactive | inactive | inactive | inactive | inactive | inactive |
| CC(C)(O)CC(=O)NCCn1ccc2ncnc(Nc3ccc(Oc4cccc(C(F)(F)F)c4)c(Cl)c3)c21 | inactive | inactive | inactive | 22.4 µM (active) | inactive | inactive |
| O=C(c1ccc(C(=O)N2CCC(N3CCCC3)CC2)c(Nc2ccccc2)c1)N1CCC(N2CCCC2)CC1 | inactive | inactive | inactive | inactive | inactive | inactive |
| Cc1cnc(-c2cc(N3CCN(C(=O)CCS(C)(=O)=O)CC3)ncc2Cl)c(C)c1 | inactive | inactive | inactive | inactive | inactive | inactive |
| COc1ccc(CCC(=O)Nc2nc3ccc(Cl)cc3s2)cc1OC | inactive | inactive | inactive | inactive | inactive | inactive |
| O=C(O)CCNc1cc(N2CCc3ccccc3CC2)nc(-c2ccccn2)n1 | inactive | inactive | inactive | inactive | inactive | inactive |
| c1ccc(-c2oc3ncnc(NC[C@@H]4CCCO4)c3c2-c2ccccc2)cc1 | inactive | inactive | inactive | inactive | inactive |  |
| O[C@@H](COc1cccc2ncccc12)CN1CCN(C2c3ccccc3[C@@H]3[C@H](c4ccccc42)C3(F)F)CC1 (stereo partly specified) | inactive | inactive | inactive | inactive | inactive | inactive |
| COc1cc2nccc(Oc3ccc(NC(=O)Nc4cc(C)on4)c(Cl)c3)c2cc1OC | inactive |  |  |  |  |  |
| CN1C(=O)C(Cc2c[nH]c3ccccc23)NC1=S (stereo unspecified) | inactive | inactive | inactive | inactive | inactive | inactive |
| Cc1ccc2c(c1)c1c(n2CCc2ccc(C)nc2)CCN(C)C1 | inactive | inactive |  |  |  |  |
| O=C(CO)N1CCC(c2[nH]nc(-c3ccc(Cl)cc3)c2-c2ccncn2)CC1 | inactive | inactive | inactive | inactive | inactive | inactive |
| CCNC(=O)c1noc(-c2cc(C(C)C)c(O)cc2O)c1-c1ccc(CN2CCOCC2)cc1 | inactive | 3.98 µM (active) | 0.251 µM (active) |  |  |  |
